Only some compounds are listed: those with a hit (about 7.6% of all), similar ones and a draw of the others.
p53 reactivation: re-activators of mutant p53 | H1299 p53-A138V BP100-luciferase reporter, luminescence, 24 h | Potency, µM (top dose mostly 92.2 µM), without a hit: at the top dose activity change, positive = activation, most hits filed as activators | 0.063% of 320,000 active; also: potency is read from the fitted curve at half-maximal effect; % of control where 0% means no effect; nearly all actives have a fitted effect of over 45% in size
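H1299 (p53-null), stable ts p53-A138V + BP100-Luc; 1000 cells/well, Opti-MEM/10% FBS; cpd 4 pt, 1:5; 24 h, 37 deg C, 5% CO2; detection reagent 10 min RT; luminescence.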
BRCA1 expr up: increases BRCA1 expression; MCF7-BRCA1-FFLuc reporter, luminescence, 48 h; response scale: scaled: vehicle 0%, 10 µM genistein 100%; Potency, µM (titrated, usually from 46.1 µM), for the others: at the highest dose activation, actives largely listed as activators; 1.1% of 380,000 active; also: potency is read from the fitted curve at half-maximal effect; nearly all actives have a fitted effect of over 80% in size
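Using MCF7 cells harboring a BRCA1 firefly luciferase reporter, plated 2 h before compound pinning, the screen measured luminescence after 48 h incubation. Responses were normalized to DMSO and 10 microM genistein, then fitted for concentration-effect.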
ELG1 repair inh: inhibitors of ELG1-dependent DNA repair in HEK293T cells; HEK293T ELG1-luciferase reporter, luminescence, 16 h; DNA damage induced by 5-fluorouridine; 2.3% of 330,000 active; Potency, µM (doses to about 46.1 µM), for inactives: at the highest dose activity change, negative = inhibition, actives largely listed as inhibitors; AID 504467; also: potency is read from the fitted curve at half-maximal effect; % is scaled to controls: 0 for no effect and ±100 for the full control effect; nearly all actives have a fitted effect of over 55% in size
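Quantitative HTS, concentration-response format. 2,000 cells/well co-treated with 5-fluorouridine and compound, 16 hr in 5% CO2 at 37 °C; ONE-Glo luminescence read after 30 min.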
RORg inh: blocks mouse ROR gamma transcriptional activity | P51450 | Drosophila S2 Gal4-RORgamma UAS-luciferase reporter, 20 h | Potency, µM (top dose mostly 53.6 µM), for the others: top-dose activity change, negative = inhibition, actives largely listed as inhibitors | 5.4% of 310,000 active | AID 2551; also: potency is read from the fitted curve at half-maximal effect; % is scaled to controls: 0 for no effect and ±100 for the full control effect; nearly all actives have a fitted effect of over 60% in size
Target sequence (P51450 whole entry, looked up, the tested form may be a part): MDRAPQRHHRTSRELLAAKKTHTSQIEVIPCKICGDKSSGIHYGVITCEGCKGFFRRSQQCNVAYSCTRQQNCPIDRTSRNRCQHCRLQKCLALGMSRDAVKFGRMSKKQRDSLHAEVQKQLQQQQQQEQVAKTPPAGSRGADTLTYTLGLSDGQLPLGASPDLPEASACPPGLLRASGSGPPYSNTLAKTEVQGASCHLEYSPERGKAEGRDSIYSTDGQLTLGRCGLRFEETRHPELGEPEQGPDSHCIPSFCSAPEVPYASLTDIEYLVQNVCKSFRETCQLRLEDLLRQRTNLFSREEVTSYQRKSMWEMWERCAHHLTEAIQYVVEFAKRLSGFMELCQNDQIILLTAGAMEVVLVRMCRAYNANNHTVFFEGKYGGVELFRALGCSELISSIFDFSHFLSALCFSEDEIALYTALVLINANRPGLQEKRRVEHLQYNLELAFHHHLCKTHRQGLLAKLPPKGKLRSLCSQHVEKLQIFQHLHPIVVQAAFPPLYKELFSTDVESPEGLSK
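Luminescence from a UAS-regulated Photinus luciferase reporter in stably transfected Drosophila Schneider cells is measured; decreased signal marks ROR gamma inhibition. Fusion expression is induced by 700 uM copper sulfate for 20 hr.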
VP16 counter: counter-screen for ROR gamma inhibitors: Gal4-VP16 reporter; Drosophila S2 Gal4-VP16 UAS-luciferase, luminescence, 20 h; Potency, µM (top dose mostly 53.6 µM), for the others: top-dose activity, negative = inhibition, actives largely listed as inhibitors; 3.5% of 310,000 active;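 also: Gal4-VP16 expression switched on by copper sulfate through the metallothionein promoter; potency is read from the fitted curve at half-maximal effect; % is scaled to controls: 0 for no effect and ±100 for the full control effect; nearly all actives have a fitted effect of over 50% in size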
Giardia kill: kills Giardia lamblia. 0.15% of 340,000 active. Giardia lamblia trophozoite viability. activity change, % at 7.66 µM, hits read low; in the data active = activity change below about -80%; inconclusive = between about -30% and that limit;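 also: parasites exposed to compound for two days anaerobically before the ATP read; % is scaled to controls: 0 for no effect and ±100 for the full control effect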
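Media and compound were dispensed first, then trophozoites at 100 cells/well; plates sat 48 hrs at 37 deg C without oxygen before ATP luminescence reagent was added and read after 15-30 min at room temperature.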
Active calls of the source: *; ? = inconclusive; · = no result given. Unless noted, calls follow the shape of the dose curve; as a rule, active = well fitted curve in the direction sought with a large enough effect; inconclusive = small, poorly fitted or top-dose-only effect, or another doubt; inactive = no such curve, though single readings can be large; an effect the other way counts as inactive or inconclusive.

SMILES	p53 reactivation	BRCA1 expr up	ELG1 repair inh	RORg inh	VP16 counter	Giardia kill
O=C(COC(=O)c1ccc([N+](=O)[O-])o1)NC1CCCC1	2.1%	-23.3%	3.8%	·	·	-7.8
Oc1ccc(O)cc1	·	·	·	11.2µM*	?	·
COC(=O)c1ccc2nc(NC(=O)CSCC(=O)OCC(=O)c3ccccc3)sc2c1	?	9.3%	?	-5.2%	-4.8%	5.9
Cc1ccc(O)c(-c2cc(C(=O)Nc3ccc(S(=O)(=O)N4CC(C)OC(C)C4)cc3)[nH]n2)c1 (configuration not stated)	-7.3%	-79.0%	8.2µM*	?	?	7.8
Cc1c(NC(=O)COC(=O)/C=C/c2cccc(Cl)c2)c(=O)n(-c2ccccc2)n1C	-4.4%	2.9%	4.9%	·	·	-15.8
Cc1c(Cl)cccc1NC(=O)CSc1nnc(C)n1-c1ccccc1	-6.4%	-0.6%	?	24.8%	13.2%	-1.9
Cc1nc(C(C)N(C)Cc2nc(-c3ccc4c(c3)OCO4)no2)c(C)s1 (configuration not stated)	4.8%	77.3%	9.8%	17.8µM*	?	25.5
COc1ccc(NC(=O)c2ccc(OC(=S)N(C)c3ccc(OC)cc3)cc2)cc1	-5.6%	-33.5%	2.1%	-11.9%	-20.5%	-13.3
CCOC(=O)c1ccc(OS(=O)(=O)c2ccccc2)c(OC)c1	?	5.62µM*	?	3.2%	13.6%	-5.9
S=c1[nH]nc(-c2cc3ccccc3o2)n1Cc1ccccc1	19.8%	45.2%	0.4%	0.631µM*	1.78µM*	29.9
COc1ccc(/C=N/Nc2nc(N3CCCCC3)nc(N3CCCCC3)n2)cc1[N+](=O)[O-]	2.2%	-54.4%	?	15.8µM*	-8.3%	-2.5
CC(/C=N/NC(=O)c1nn(C)c(C)c1Br)=C\c1ccccc1	?	?	?	0.159µM*	?	-2.4
C[C@H]1CN([C@@H](C)CO)S(=O)(=O)c2ccc(C3=CCCC3)cc2O[C@@H]1CN(C)C(=O)C1CCCCC1	·	-63.5%	·	·	·	·
O=C(N/N=C/c1ccc(COc2ccc(Br)cc2)o1)c1ccc2c(c1)OCO2	·	21.3%	?	·	·	-27.5
O=C(CCCN1CCOCC1)c1ccc2c(c1)OCCO2	13.1%	?	?	?	?	12.7
CCc1ccc(S(=O)(=O)/N=C2\C=C(Nc3ccc(O)cc3)C(=O)c3ccccc32)cc1	-16.7%	-41.0%	3.26µM*	10µM*	11.2µM*	-18.5
O=C(CN1C(=O)c2ccccc2S1(=O)=O)c1ccc2c(c1)OCCCO2	-13.5%	-18.5%	1.03µM*	0.282µM*	0.708µM*	?
Cc1cccc(OCC(=O)NCc2n[nH]c(=O)c3ccccc23)c1	-2.7%	18.4%	?	·	·	-7.8
Cc1cccc(-c2nnc(SCc3nc4ccccc4[nH]3)n2Cc2ccco2)c1	-18.6%	-3.2%	?	-43.7%	-3.6%	-10.2
C=CCn1c(C(C)NC(=O)c2cccs2)n[nH]c1=S (configuration not stated)	-1.2%	-0.8%	0.0%	10µM*	-2.1%	-5.4
O=C(NN1C(=O)C2C3c4ccccc4C(c4ccccc43)C2C1=O)c1ccc(Cl)cc1 (configuration not stated)	-8.9%	-37.8%	-2.4%	-12.2%	-7.0%	34.2
S=C(Nc1ccc(Cl)cc1)NC1CC2CCCC(C1)N2C1CC1 (configuration not stated)	-6.1%	-25.1%	?	?	3.98µM*	23.6
NNC(=O)c1oc2nc(-c3ccc(Cl)cc3)cc(-c3ccccc3)c2c1N	-1.5%	-72.3%	16.4µM*	-22.3%	4.0%	?
CCOC(=O)c1c(C)[nH]c(C)c1S(=O)(=O)N1CCC(C(=O)Nc2ccc(OCC)cc2)CC1	·	9.2%	·	·	·	·
Cc1ccc(C(=O)/C=C2\NCC(C)NC2=O)cc1 (configuration not stated)	-9.5%	?	?	8.91µM*	10µM*	-1.6
SMILES	p53 reactivation	BRCA1 expr up	ELG1 repair inh	RORg inh	VP16 counter	Giardia kill
COc1ccccc1N1CCN(C(=O)c2cc(C(=O)N3CCN(c4ccccc4OC)CC3)cc([N+](=O)[O-])c2)CC1	6.1%	1.5%	-7.4%	-17.8%	-5.6%	9.3
COc1ccc(-c2c(C)n([O-])c(C)c(C)[n+]2=O)cc1OC	-13.9%	-13.0%	-2.4%	11.5%	-10.5%	1.1
Nc1ccc2nc(SCC(=O)N3CCOCC3)sc2c1	1.9%	66.8%	?	26.8%	19.0%	3.0
N=C1N(c2ccccc2)C(=S)C(=Nc2ccccc2)N1c1ccccc1	·	-12.4%	·	·	·	5.8
Cc1cn(C2OC(COC(=O)c3ccccc3)C(O)C2O)c(=O)[nH]c1=O (configuration not stated)	5.3%	-4.5%	15.6%	-4.2%	1.1%	9.0
Cc1cccc(C(=O)NC(=S)Nc2ccc(Cc3ccncc3)cc2)c1	4.8%	-39.3%	-1.3%	15.8µM*	?	-8.9
CCCCn1c(/C=C/c2ccco2)nc2ccccc21	?	-49.4%	?	12.6µM*	?	1.5
FC(F)c1nc2ccccc2[nH]1	-1.5%	-11.2%	-1.5%	21.1%	9.1%	-7.2
CC(C)Cc1nnc(NC(=O)c2cccc(S(=O)(=O)N3CCOCC3)c2)s1	1.5%	-16.2%	1.7%	·	·	31.2
COc1ccc(-c2cc(-c3cc(OC)ccc3O)[nH]n2)cc1	?	-4.3%	?	?	?	-11.6
O=C(N/N=C/c1ccco1)Nc1ccccc1	?	6.31µM*	?	26.0%	16.0%	5.7
CSc1cccc(NC(=O)Nc2ccc(Cl)cc2)c1	21.3%	7.94µM*	?	38.0%	-2.9%	-3.5
COc1ccc(NC2=NC(=S)N(c3ccccc3C)C23CCCCC3)cc1	-0.2%	3.5%	-6.6%	7.08µM*	?	8.8
Cc1ccc(-c2ccc(CO)o2)cc1N	2.5%	37.0%	?	0.0%	1.9%	-3.2
Fc1cccc(NC(=S)N2CCCCC2)c1	-0.9%	4.1%	3.4%	12.6µM*	?	-18.8
C=CCn1c(OCc2ccccc2)n[nH]c1=S	-0.9%	-42.7%	-0.3%	3.98µM*	17.8µM*	9.8

Assay outcomes: PubChem BioAssay, National Center for Advancing Translational Sciences (NCATS)
